This is one part of a sample in which hits are shown more often than they occur.
IDE exosite FP: exo-site inhibitors of human insulin-degrading enzyme | hit rate 6.3% among 17,000 | purified IDE, FL-6b probe fluorescence polarization; stronger effect = lower value | AID 1259349 | P14735 | z-score at 20 µM;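 active means z-score of -3 or lower, meaning strong loss of probe binding signal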;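 further: His-tagged human IDE residues 42-1019 made in E. coli with 30 nM FL-6b probe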
* marks the source's active call; other numbers are inactive results; ! = a repeat was not active.

SMILES | IDE exosite FP
CN(C)CC(=O)N1CCCCN2[C@H](CO)[C@H](c3ccc(-c4ccccc4)cc3)[C@@H]2C1 | 2.3
CCC(=O)N1CC2(C1)[C@@H](c1ccc(-c3cccc(C)c3)cc1)[C@@H](CO)N2S(C)(=O)=O | -3.3*
Cc1ccc(-c2ccc([C@@H]3[C@@H](CO)N4C(=O)CN(C(=O)CN5CCOCC5)C[C@H]34)cc2)cc1 | -2.3
O=C(c1cccnc1)N1CCCCN2[C@@H](CO)[C@H](c3ccc(C#Cc4cccnc4)cc3)[C@@H]2C1 | 0.61
Cc1ccccc1-c1ccc([C@H]2[C@@H](CO)N3C(=O)CN(C(=O)c4ccccn4)C[C@@H]23)cc1 | -12*
O=S(=O)(c1ccccc1F)N1CCCCN2[C@H](C1)[C@H](c1ccc(-c3cccnc3)cc1)[C@@H]2CO | -0.54
C/C=C/c1ccccc1[C@H]1[C@@H](CO)N(C(=O)Nc2ccc(OC)cc2)[C@H]1C#N | -1.3
Cc1cccc(-c2ccc([C@@H]3[C@@H](CO)N4CCCCN(S(=O)(=O)c5ccccc5C)C[C@H]34)cc2)c1 | 2.1
O=C(Nc1ccc(F)cc1)N1CC(=O)N2[C@H](CO)[C@@H](c3ccc(C#CC4CC4)cc3)[C@@H]2C1 | 2.9
C[C@H]1CN([C@@H](C)CO)C(=O)c2ccccc2-c2ccccc2CO[C@H]1CN(C)C(=O)CCC(F)(F)F | -0.68
COc1ccc(-c2ccc(C3[C@@H]4CN(C(=O)c5ccc(F)cc5)C[C@H]3N4)cc2)cc1 (stereo not given in full) | 1.2
Cc1cccc(-c2ccc([C@H]3[C@H](CO)N4C(=O)CN(C(=O)c5cnccn5)C[C@@H]34)cc2)c1 | -14*
Cn1cnc(S(=O)(=O)N2CCCCN3[C@H](CO)[C@H](c4ccc(-c5cccc(F)c5)cc4)[C@H]3C2)c1 | -1.3
C/C=C/c1ccc([C@H]2[C@@H](CO)N(C(=O)NCCC)[C@H]2CNC(=O)C2CC2)cc1 | 4.3
C[C@H]1CN([C@@H](C)CO)C(=O)Cc2cc(NC(=O)CCC(F)(F)F)ccc2O[C@@H]1CN(C)CC1CC1 | 0.079
CN(C)C(=O)c1ccc(-c2ccc(C3[C@@H]4CN(S(=O)(=O)Cc5ccccc5)C[C@H]3N4)cc2)cc1 (stereo not given in full) | -4.2*
COc1cccc(S(=O)(=O)N2CCCCN3[C@H](CO)[C@@H](c4ccc(-c5ccccc5)cc4)[C@H]3C2)c1 | 2.5
C[C@@H]1C(=O)N[C@@H](c2ccccc2)CC=CC[C@H](C)Oc2ccccc2C(=O)N1C (mixture of isomers) | -0.97
O=C(NCc1ccccc1)[C@H]1[C@H](CO)[C@H]2Cn3c(cccc3=O)[C@@H]1N2C(=O)Cc1ccccn1 | -0.64
CN(C)CC#Cc1ccc([C@H]2[C@H]3CN(C(=O)CN(C)C)CCCCN3[C@H]2CO)cc1 | 4.6
O=C(C1CCOCC1)N1CC(=O)N2[C@H](CO)[C@@H](c3ccc(C#CC4CC4)cc3)[C@H]2C1 | 3.1
COc1ccc(C#Cc2ccc([C@H]3[C@H](CO)N4CCCCN(Cc5ccncc5)C[C@@H]34)cc2)cc1 | 1.8
CCC(=O)N1CC2(CCN(Cc3ccccc3Cl)CC2)c2c([nH]c3cc(OC)ccc23)[C@@H]1CO | -1.6
O=C(Cc1cccnc1)N1CC(=O)N2[C@H](CO)[C@H](c3ccc(-c4cccc(F)c4)cc3)[C@@H]2C1 | -0.91
CCCNC(=O)N1[C@@H](C#N)[C@@H](c2ccc(-c3ccccc3F)cc2)[C@@H]1CO | 1.2
SMILES | IDE exosite FP
CC(=O)N1CCCCN2[C@H](CO)[C@@H](c3ccc(C#Cc4ccccc4F)cc3)[C@H]2C1 | -5.2*
O=C(Nc1ccccc1F)N1[C@@H]2CNC[C@H]1C2c1ccc(-c2ccccc2)cc1 (stereo not given in full) | 3
COc1cccc(-c2ccc([C@H]3[C@@H](CO)N4CCCCN(Cc5cncnc5)C[C@H]34)cc2)c1 | -6.6*
Cc1ccccc1-c1ccccc1[C@H]1[C@@H](C#N)N(C(=O)c2ccc(F)cc2)[C@@H]1CO | 0.86
Cc1ccccc1-c1ccc([C@@H]2[C@@H](CO)N3CCCCN(S(=O)(=O)c4ccc(F)cc4)C[C@H]23)cc1 | 2.4
O=C(CC1CC1)N1CC(=O)N2[C@H](CO)[C@@H](c3ccc(/C=C/c4ccccc4)cc3)[C@H]2C1 | -3.3*
O=C(Nc1ccc(F)cc1)N1CCCCN2[C@H](CO)[C@H](c3ccc(C#CC4CC4)cc3)[C@@H]2C1 | 0.79
C[C@H](NC(=O)C[C@H]1C[C@H]2c3cc(NS(=O)(=O)c4ccc(F)cc4)ccc3O[C@H]2[C@H](CO)O1)c1ccccc1 | -0.12
O=C(Nc1ccccc1F)N1CC(=O)N2[C@H](CO)[C@H](c3ccc(C#CC4CC4)cc3)[C@H]2C1 | -0.24
O=C(NC1CCCC1)N1CCCCN2[C@H](CO)[C@H](c3ccc(-c4cncnc4)cc3)[C@H]2C1 | 1.8
CCC(=O)NC[C@H]1[C@@H](c2ccc(-c3cccc(F)c3)cc2)[C@@H](CO)N1C(=O)CC | 1.5
Cc1ccccc1S(=O)(=O)N1C[C@@H](O)COC[C@H]2O[C@@H](CC(=O)N3CCCCC3)CC[C@@H]21 | 0.81
C[C@@H]1CCCCO[C@@H](CN(C)Cc2ccc3c(c2)OCO3)[C@@H](C)CN([C@H](C)CO)C(=O)c2cc(NS(=O)(=O)c3cn(C)cn3)ccc2O1 | 2
CO[C@@H]1CN(C)C(=O)c2cc(NC(=O)c3nc4ccccc4s3)ccc2OC[C@H](C)NC[C@H]1C | 0.8
O=C(Cc1ccccc1)N1CC(=O)N2[C@H](C1)[C@@H](c1ccc(-c3cccc(F)c3)cc1)[C@@H]2CO | -3.5*
O=C(N[C@H]1CC[C@@H](CC(=O)N2CCOCC2)O[C@H]1CO)c1cccc(F)c1 | 0.56
O=C(c1ccncc1)N1CCCCN2[C@H](C1)[C@H](c1ccc(-c3ccccc3)cc1)[C@@H]2CO | 1.9
COCC(=O)N1CC(=O)N2[C@H](C1)[C@H](c1ccc(-c3ccccc3F)cc1)[C@@H]2CO | 0.35
O=C(C[C@@H]1C=C[C@H](NC(=O)c2cnccn2)[C@@H](CO)O1)NCc1ccccc1F | 1.1
O=C(c1ccccc1)N1CC(=O)N2[C@H](CO)[C@@H](c3ccc(C#CC4CC4)cc3)[C@H]2C1 | 4.2
O=C(C1CCOCC1)N1CC(=O)N2[C@H](CO)[C@H](c3ccc(-c4ccccc4F)cc3)[C@H]2C1 | -7.6*
CCCNC(=O)N1CC2(C1)[C@@H](c1ccccc1)[C@H](CO)N2CC1CCOCC1 | -0.035
N#C[C@@H]1N[C@@H](CO)[C@@H]1c1ccc(-c2ccccc2F)cc1 | 2
O=C(c1cccc(F)c1)N1CC(=O)N2[C@@H](CO)[C@H](c3ccc(C#Cc4ccc(F)cc4)cc3)[C@@H]2C1 | 3.4
Cc1cccc(-c2ccc([C@@H]3[C@H]4CN(S(=O)(=O)c5cn(C)cn5)CCCCN4[C@H]3CO)cc2)c1 | -6.1*
SMILES | IDE exosite FP
O=C(C1CCOCC1)N1CC(=O)N2[C@@H](CO)[C@H](c3ccc(Br)cc3)[C@@H]2C1 | 4.2
COc1ccc(NC(=O)N2CC(=O)N3[C@H](CO)[C@H](c4ccc(Br)cc4)[C@@H]3C2)cc1 | -0.052
CC(C)[C@H]1COCc2cn(nn2)CCC[C@@H](C)C(=O)N1 | 0.82
Cc1ccccc1-c1ccc([C@H]2[C@@H](CO)N3CCCCN(C(=O)c4cccnc4)C[C@@H]23)cc1 | -4.8*
Cc1cccc(-c2ccc([C@@H]3[C@H]4CN(CCC(F)(F)F)CCCCN4[C@H]3CO)cc2)c1 | -0.049
Cc1cccc(S(=O)(=O)N2C[C@@H]3N[C@H](C2)C3c2ccc(-c3ccccc3F)cc2)c1 (stereo not given in full) | 2.5
